# Measured values as given in PubChem BioAssay (NCI).
# The panel holds about 83,000 compounds, 20% with a hit somewhere; the sample as a whole holds those more often.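 The test compound was applied at a single concentration to cells in 96-well plates for 48 hours, and percent growth was recorded.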 A number with no mark means an inactive call. Active and inactive are the calls of the source. Rule for the calls: active = growth percent below 10; inactive = the rest.
# Columns and labels:
# Experiment in all cases: NCI-60 one-dose screen, 48 h (100 = growth as untreated, 0 = no growth, -100 = all killed)
# Conditions in all cases: 10 µM unless noted
# SK-MEL-2 melanoma = system: SK-MEL-2 melanoma
# EKVX NSCLC = system: EKVX NSCLC
# SN12C renal = system: SN12C renal
# UO-31 renal = system: UO-31 renal
# TK-10 renal = system: TK-10 renal
# ACHN renal = system: ACHN renal
# CAKI-1 renal = system: CAKI-1 renal
# A498 renal = system: A498 renal
# CCRF-CEM leukemia = system: CCRF-CEM leukemia
# MOLT-4 leukemia = system: MOLT-4 leukemia
# SR leukemia = system: SR leukemia
# OVCAR-8 ovarian = system: OVCAR-8 ovarian
# OVCAR-5 ovarian = system: OVCAR-5 ovarian
# OVCAR-4 ovarian = system: OVCAR-4 ovarian
# SK-OV-3 ovarian = system: SK-OV-3 ovarian
# IGROV1 ovarian = system: IGROV1 ovarian
# OVCAR-3 ovarian = system: OVCAR-3 ovarian
# HS 578T breast = system: HS 578T breast
# NCI/ADR-RES ovarian = system: NCI/ADR-RES ovarian
SMILES,growth (SK-MEL-2 melanoma),growth (EKVX NSCLC),growth (SN12C renal),growth (UO-31 renal),growth (TK-10 renal),growth (ACHN renal),growth (CAKI-1 renal),growth (A498 renal),growth (CCRF-CEM leukemia),growth (MOLT-4 leukemia),growth (SR leukemia),growth (OVCAR-8 ovarian),growth (OVCAR-5 ovarian),growth (OVCAR-4 ovarian),growth (SK-OV-3 ovarian),growth (IGROV1 ovarian),growth (OVCAR-3 ovarian),growth (HS 578T breast),growth (NCI/ADR-RES ovarian)
O=c1c2cc(F)ccc2sc2c(NCCCNCCO)nc3ccc(F)cc3c12,97.3%,75.4%,66.1%,31.1%,67.5%,46.9%,27.1%,26.9%,15.1%,18.8%,-25.8% (active),58.5%,73.7%,41.5%,80.4%,43.6%,30.4%,61%,66.5%
Cc1ccc(-c2cnc3sc(C(=O)NCCc4ccccc4)c(C)n23)cc1,108%,86.8%,93.2%,75.1%,139%,94.2%,94.1%,101%,64.7%,87%,110%,96.9%,98.5%,67%,84.6%,80.5%,79.4%,86.4%,104%
NCCOc1ncccc1/C=C1\c2ccccc2-c2ccc(C(F)F)cc21,115%,79.7%,16.8%,31.1%,86.6%,4.83% (active),35.5%,47.5%,6.32% (active),2.92% (active),2.72% (active),56.4%,69.6%,83.9%,64.3%,32.5%,76.2%,53.4%,57.4%
Cc1[nH]c(C(=O)Nc2ccc(C(=O)NCCN)cc2OC(C)C)c(Cl)c1Cl,98.6%,87.6%,48.1%,57.1%,-21.6% (active),40.7%,14.2%,67.4%,-10.5% (active),-27.7% (active),-51.3% (active),9.08% (active),89.4%,-12.2% (active),90.5%,64.1%,-6.76% (active),35.1%,91%
NCCCNc1nc2ccccc2c2c(=O)c3cc(C(F)(F)F)ccc3sc12,89.7%,71.6%,51.9%,31.9%,51.9%,-10.8% (active),-67.7% (active),23.6%,5.18% (active),-20.1% (active),-14.9% (active),0.22% (active),69.8%,-45% (active),84.3%,34.8%,-72.4% (active),12.2%,-15.9% (active)
Cc1cccc2c3c(sc12)C(c1ccc(Cl)cc1)C(C#N)=C(/N=C/c1ccc(Cl)cc1)O3 (stereo not drawn),43%,46.5%,27.3%,37.9%,74.8%,25.9%,5.67% (active),-4.07% (active),5.88% (active),14.2%,24.1%,25%,24.6%,52.9%,59%,21.9%,-2.5% (active),14.3%,
CC(C)OC(=O)Nc1ccc(-c2nc(-c3cccc(OCCN4CCOCC4)c3)c(-c3ccnc(Br)c3)[nH]2)cc1,32.5%,50.3%,57.6%,-15.9% (active),68.1%,28.4%,35.5%,-9.64% (active),16.8%,0.706% (active),-14.6% (active),38.9%,55.6%,54%,12.2%,45.7%,45.1%,-33% (active),57.1%
CCCCn1c(-c2ccc(C(=O)O/N=C(\N)c3ccc(OC)cc3)cc2)nc(-c2ccccc2)c1-c1ccccc1,52.6%,-79.2% (active),-62.7% (active),-93.7% (active),-78.8% (active),-97.9% (active),-46.3% (active),20.9%,-48.7% (active),-39.7% (active),-47.4% (active),-16.8% (active),24.1%,23.1%,87%,-70.2% (active),-6.99% (active),-8.31% (active),-39.5% (active)
CCCCCCCCCCCCCCCCCC1OCC(COC(=O)O[C@]2(CC)C(=O)OCc3c2cc2n(c3=O)Cc3cc4ccccc4nc3-2)O1 (stereo partly drawn),116%,92.4%,49%,73.1%,95.5%,62.9%,65.7%,88.6%,29.2%,43.3%,8.38% (active),70.2%,95.6%,100%,83.9%,81.5%,94.5%,99.5%,66.6%
CC1CN(C2CCCCC2)C(=S)N(c2ccccc2)C1=O (stereo not drawn),122%,101%,111%,97.7%,116%,110%,97.9%,95.4%,93.8%,70.4%,98.7%,118%,104%,97.2%,116%,105%,112%,109%,102%
COc1ccc(OC)c(/C=C2\Oc3cc(OCCN4CCC(Cc5ccccc5)CC4)ccc3C2=O)c1,105%,75.6%,80.8%,53.8%,97.7%,99.7%,61.4%,88.6%,75.6%,62.4%,2.46% (active),78%,92.1%,93.8%,93.3%,76.2%,89.8%,82.2%,80.2%
COc1cccc(-c2nc(-c3ccc(NC(=O)c4ccccc4)cc3)[nH]c2-c2ccnc(Br)c2)c1,29.4%,24.4%,53.8%,3.81% (active),59.5%,24.8%,20.4%,-28.3% (active),21.4%,15.1%,-2.71% (active),34%,47.9%,38.4%,6.72% (active),55.1%,40%,-25.8% (active),35.5%
CCc1cccc2c3c(sc12)C(c1ccc(F)cc1)C(C#N)=C(N)O3 (stereo not drawn),57%,51%,32.7%,48.9%,77.8%,30.1%,14.5%,7.3% (active),15.1%,17.3%,27.3%,32.9%,32.6%,60.4%,78.5%,31.1%,10.9%,26.7%,14%
O=C(CCN1C(=O)/C(=C/c2ccc(O)cc2)SC1=S)Nc1ccc(Cl)cc1,108%,95.8%,91.7%,6.22% (active),108%,84%,92.5%,95%,46.7%,84.7%,110%,97%,95.6%,91.1%,71.8%,79.7%,99.4%,92.8%,104%
CCc1cccc2c1S/C(=C/c1ccc(Cl)cc1)C2=O,105%,95%,90.5%,70.7%,170%,91.3%,87.3%,113%,98%,88.8%,79%,101%,100%,93.5%,85.7%,65.6%,104%,88%,101%
Cc1ccc2sc3c(NCCCN)nc4ccccc4c3c(=O)c2c1,107%,82.7%,69.2%,47.1%,85.2%,20.6%,-6.43% (active),44.6%,5.2% (active),-30.6% (active),-31.8% (active),38.3%,85.8%,28%,90.2%,65.7%,2.61% (active),59.8%,39.4%
